Reference: PubChem BioAssay (NCI)
About 79,000 compounds went through this panel and 15% of them were active in at least one assay; those are over-represented in the sample as a whole. Activity calls are given as the source filed them. Cut-off read from the data, not from the text of the source: active = growth inhibition above about 70%; inactive = the rest.

How the values were obtained:
[1] = NCI Yeast Anticancer Drug Screen. Data for the mec2-1 strain (AID 157); conditions: S. cerevisiae mec2-1 strain, hits give high values
How it was run: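 Growth inhibition is read against vehicle-treated controls after compound exposure of the mec2-1 yeast strain, which is defective in DNA damage repair or cell cycle control.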

[2] = NCI Yeast Anticancer Drug Screen. Data for the rad14 strain (AID 159);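 note: 0% = growth of vehicle-treated control cultures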; conditions: S. cerevisiae rad14 strain growth inhibition, hits give high values
How it was run: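 Vehicle-treated cultures served as the baseline for growth inhibition of a DNA repair-mutant yeast strain exposed to each compound.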

[3] = NCI Yeast Anticancer Drug Screen. Data for the sgs1 mgt1 strain (AID 161);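 note: 0% = growth of cultures given vehicle only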; conditions: S. cerevisiae sgs1 mgt1 strain, hits give high values
How it was run: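 Yeast cells carrying a defined DNA-repair defect were exposed to test compounds. Growth inhibition was measured relative to vehicle-treated controls.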

[4] = NCI Yeast Anticancer Drug Screen. Data for the CLN2oe strain (AID 163);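 note: 0% = growth of vehicle-only control cultures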; conditions: S. cerevisiae CLN2oe strain, hits give high values
How it was run: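 Compound-treated yeast; growth vs vehicle ctrl = % inhibition. Genetically altered strain (cell-cycle control).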

[5] = NCI Yeast Anticancer Drug Screen. Data for the cln2 rad14 strain (AID 165);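 note: 0% = growth equal to vehicle treated cultures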; conditions: S. cerevisiae cln2 rad14 strain, hits give high values
How it was run: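 Growth inhibition, relative to vehicle-treated controls, is the read-out. The test organism is a yeast strain with defined genetic alterations, cln2 rad14.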

[6] = NCI Yeast Anticancer Drug Screen. Data for the wt2 strain (AID 169);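 note: 0% = growth of vehicle-treated yeast cultures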; conditions: S. cerevisiae wt2 strain growth inhibition, hits give high values
How it was run: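 Compound exposure of yeast; growth compared with vehicle controls; inhibition reported.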

[7] = NCI Yeast Anticancer Drug Screen. Data for the mlh1 strain (AID 171);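 note: 0% = growth of vehicle-treated control cultures of the same strain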; conditions: S. cerevisiae mlh1 strain growth inhibition, hits give high values
How it was run: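 Compounds are applied to a genetically altered yeast strain, and its growth is compared with that of vehicle-treated cultures to give percent inhibition.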

[8] = NCI Yeast Anticancer Drug Screen. Data for the sgs1 strain (AID 173);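 note: 0% = growth of vehicle-only control cultures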; conditions: S. cerevisiae sgs1 mutant, hits give high values
How it was run: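 Compounds applied to genetically altered yeast; growth compared with vehicle-treated cultures to give % inhibition.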

[9] = NCI Yeast Anticancer Drug Screen. Data for the mlh1 rad18 strain (AID 175); conditions: S. cerevisiae mlh1 rad18 strain growth inhibition, hits give high values
How it was run: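 Cells of a genetically altered yeast strain, deficient in DNA damage repair, were treated with compound. Their growth was then compared with that of vehicle-treated cultures to give inhibition.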

[10] = NCI Yeast Anticancer Drug Screen. Data for the rad18 strain (AID 177); conditions: S. cerevisiae rad18 mutant growth inhibition, hits give high values
How it was run: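 Compounds are applied to a repair-deficient yeast strain, and growth is compared with that of vehicle-treated cultures to give percent inhibition.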

[11] = NCI Yeast Anticancer Drug Screen. Data for the rad52 strain (AID 147);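 note: 0% = growth of vehicle-treated control cultures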; conditions: S. cerevisiae rad52 mutant growth inhibition, hits give high values
How it was run: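 DNA repair-defective yeast; compound exposure; growth scored against vehicle controls.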

[12] = NCI Yeast Anticancer Drug Screen. Data for the wt1 strain (AID 149);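 note: 0% = growth of vehicle-treated wt1 cultures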; conditions: S. cerevisiae wt1 strain (SPY 50644) growth inhibition, hits give high values
How it was run: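 Vehicle-normalised growth inhibition; strain wt1; compound exposure.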

[13] = NCI Yeast Anticancer Drug Screen. Data for the rad50EPP+ strain (AID 151);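 note: 0% = growth of vehicle-treated control cultures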; conditions: S. cerevisiae rad50 mutant strain, hits give high values
How it was run: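 rad50EPP+ yeast treated with test compounds. Readout: growth vs vehicle control.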

[14] = NCI Yeast Anticancer Drug Screen. Data for the mgt1 strain (AID 153); conditions: S. cerevisiae mgt1 mutant growth inhibition, hits give high values
How it was run: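 Growth inhibition relative to vehicle controls was scored for the mgt1 yeast strain after compound exposure.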

[15] = NCI Yeast Anticancer Drug Screen. Data for the rad50 strain (AID 155);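 note: 0% = growth of vehicle-only cultures of the same strain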; conditions: S. cerevisiae rad50 strain growth inhibition, hits give high values
How it was run: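 A DNA repair-deficient yeast mutant serves as the test organism; compound-induced growth inhibition is calculated against vehicle-treated cells.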

[16] = NCI Yeast Anticancer Drug Screen. Data for the bub3 strain (AID 167); conditions: S. cerevisiae bub3 mutant strain, hits give high values
How it was run: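 Inhibition values come from growth of compound-treated mutant yeast normalised to vehicle-treated controls.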

[17] = at 5.0 µM (retest, dose inferred, filed as 0.5)
[18] = at 50.0 µM (retest, dose inferred, filed as 5.0)

Measured: growth inhibition

CC(=O)OC1CCC2(C)C(=CCC3C4CCC5(OC6CC(C)CN(C(C)=O)C6C5C)C(C)=C4C(=O)C32)C1 (stereo unspecified)
active: [1]; at 33.0 µM 96% | [1]; [18] 98% | [1]; at 100.0 µM 89% | [2]; at 33.0 µM 96% | [2]; at 100.0 µM 89% | [3]; [18] 96% | [4]; at 33.0 µM 98% | [4]; at 100.0 µM 92% | [5]; [18] 98% | [5]; at 50.0 µM 84.2% | [6]; at 33.0 µM 97% | [7]; at 33.0 µM 96% | [7]; at 100.0 µM 90% | [8]; at 33.0 µM 96% | [8]; at 100.0 µM 93% | [9]; [18] 98% | [9]; at 50.0 µM 76.8% | [10]; at 11.0 µM 75% | [10]; at 33.0 µM 96% | [10]; at 100.0 µM 95%
inactive: [1]; [17] -9% | [1]; at 11.0 µM 3% | [1]; at 50.0 µM 68.4% | [2]; at 1.2 µM -30% | [2]; at 3.7 µM -17% | [2]; at 11.0 µM 50% | [3]; [17] 7% | [3]; at 50.0 µM 69.4% | [4]; at 1.2 µM 1% | [4]; at 3.7 µM -12% | [4]; at 11.0 µM 41% | [5]; [17] 17% | [6]; at 1.2 µM -9% | [6]; at 3.7 µM -4% | [6]; at 11.0 µM 53% | [6]; at 100.0 µM 59% | [7]; at 1.2 µM -17% | [7]; at 3.7 µM -21% | [7]; at 11.0 µM 51% | [8]; at 1.2 µM -10% | [8]; at 3.7 µM -9% | [8]; at 11.0 µM 54% | [9]; [17] -10% | [10]; at 1.2 µM -1% | [10]; at 3.7 µM 15%

Cc1ccc(S(=O)(=O)Oc2cc(Cl)c(Cl)cc2Cl)cc1
inactive: [11]; at 1.2 µM -1% | [11]; at 3.7 µM 4% | [11]; at 11.0 µM 9% | [11]; at 33.0 µM -5% | [11]; at 100.0 µM 17% | [12]; at 1.2 µM -2% | [12]; at 3.7 µM -4% | [12]; at 11.0 µM -7% | [12]; at 33.0 µM -9% | [12]; at 100.0 µM -12% | [13]; at 1.2 µM -1% | [13]; at 3.7 µM 9% | [13]; at 11.0 µM 27% | [13]; at 33.0 µM 28% | [13]; at 100.0 µM 66% | [14]; at 1.2 µM 0% | [14]; at 3.7 µM -2% | [14]; at 11.0 µM -6% | [14]; at 33.0 µM -9% | [14]; at 100.0 µM -8% | [15]; at 1.2 µM -2% | [15]; at 3.7 µM 6% | [15]; [17] 9% | [15]; at 11.0 µM 11% | [15]; at 33.0 µM 3% | [15]; [18] 7% | [15]; at 50.0 µM -6.5% | [15]; at 100.0 µM 17% | [1]; at 1.2 µM -1% | [1]; at 3.7 µM -1% | [1]; [17] -29% | [1]; at 11.0 µM -5% | [1]; at 33.0 µM -9% | [1]; [18] -17% | [1]; at 50.0 µM -21.8% | [1]; at 100.0 µM -6% | [2]; at 1.2 µM -4% | [2]; at 3.7 µM 4% | [2]; at 11.0 µM 2% | [2]; at 33.0 µM -7% | [2]; at 100.0 µM 2% | [3]; [17] 23% | [3]; [18] 25% | [3]; at 50.0 µM 7.65% | [4]; at 1.2 µM -2% | [4]; at 3.7 µM -6% | [4]; at 11.0 µM -10% | [4]; at 33.0 µM -18% | [4]; at 100.0 µM -18% | [5]; [17] 4% | [5]; [18] 3% | [5]; at 50.0 µM -9.8% | [16]; at 1.2 µM 1% | [16]; at 3.7 µM 3% | [16]; [17] 4% | [16]; at 11.0 µM 3% | [16]; at 33.0 µM -2% | [16]; [18] 40% | [16]; at 50.0 µM 10.2% | [16]; at 100.0 µM -4% | [7]; at 1.2 µM 1% | [7]; at 3.7 µM 1% | [7]; at 11.0 µM 2% | [7]; at 33.0 µM -6% | [7]; at 100.0 µM 8% | [8]; at 1.2 µM -19% | [8]; at 3.7 µM -14% | [8]; at 11.0 µM -18% | [8]; at 33.0 µM 0% | [8]; at 100.0 µM 12% | [9]; [17] 18% | [9]; [18] 53% | [9]; at 50.0 µM 2.3% | [10]; at 1.2 µM -5% | [10]; at 3.7 µM -2% | [10]; at 11.0 µM 1% | [10]; at 33.0 µM -3% | [10]; at 100.0 µM 11%

CCC#CCCCOC(=O)c1cc([N+](=O)[O-])cc([N+](=O)[O-])c1
inactive: [11]; at 1.2 µM -3% | [11]; at 3.7 µM -4% | [11]; at 11.0 µM 2% | [12]; at 1.2 µM -6% | [12]; at 3.7 µM -8% | [12]; at 11.0 µM -10% | [12]; at 33.0 µM 66% | [13]; at 1.2 µM 3% | [13]; at 3.7 µM 21% | [13]; at 11.0 µM 55% | [14]; at 1.2 µM -5% | [14]; at 3.7 µM -8% | [14]; at 11.0 µM -4% | [15]; at 1.2 µM -4% | [15]; at 3.7 µM -6% | [15]; [17] 6% | [15]; at 11.0 µM 0% | [1]; at 1.2 µM -6% | [1]; at 3.7 µM -2% | [1]; [17] 7% | [1]; at 11.0 µM 2% | [2]; at 1.2 µM -5% | [2]; at 3.7 µM -6% | [2]; at 11.0 µM 1% | [3]; [17] 10% | [4]; at 1.2 µM -5% | [4]; at 3.7 µM -11% | [4]; at 11.0 µM -19% | [4]; at 33.0 µM 44% | [5]; [17] -7% | [16]; at 1.2 µM -10% | [16]; at 3.7 µM -7% | [16]; [17] 4% | [16]; at 11.0 µM -6% | [16]; at 33.0 µM 52% | [6]; at 1.2 µM -7% | [6]; at 3.7 µM -10% | [6]; at 11.0 µM 4% | [7]; at 1.2 µM -2% | [7]; at 3.7 µM 0% | [7]; at 11.0 µM 8% | [9]; [17] 13% | [10]; at 1.2 µM -3% | [10]; at 3.7 µM 4% | [10]; at 11.0 µM 20%
active: [11]; at 33.0 µM 81% | [11]; at 100.0 µM 98% | [12]; at 100.0 µM 99% | [13]; at 33.0 µM 92% | [13]; at 100.0 µM 98% | [14]; at 33.0 µM 93% | [14]; at 100.0 µM 99% | [15]; at 33.0 µM 87% | [15]; [18] 97% | [15]; at 50.0 µM 99.2% | [15]; at 100.0 µM 98% | [1]; at 33.0 µM 83% | [1]; [18] 99% | [1]; at 50.0 µM 99.3% | [1]; at 100.0 µM 99% | [2]; at 33.0 µM 79% | [2]; at 100.0 µM 99% | [3]; [18] 99% | [3]; at 50.0 µM 99.6% | [4]; at 100.0 µM 99% | [5]; [18] 94% | [5]; at 50.0 µM 97.7% | [16]; [18] 97% | [16]; at 50.0 µM 99.5% | [16]; at 100.0 µM 98% | [6]; at 33.0 µM 98% | [6]; at 100.0 µM 99% | [7]; at 33.0 µM 91% | [7]; at 100.0 µM 99% | [9]; [18] 99% | [9]; at 50.0 µM 99.2% | [10]; at 33.0 µM 94% | [10]; at 100.0 µM 99%
